We go through 8 molecules from PubChem BioAssay (Tox21).

Assay [1] can be described thus: Nuclear factor erythroid 2-related factor 2/antioxidant responsive element (Nrf2/ARE) small molecule agonists: qHTS cell viability counter screen in human keratinocytes (AID 1919968; active = well fitted cell-killing curve with a large enough effect in the repeat runs; note: nearly all actives have a fitted effect of over 55% in size). In a few lines: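 HaCaT ARE reporter line, 1,500 cells/well; 5 h settle, 37 C/5% CO2; cpd in DMSO pinned; 23 h exposure; CellTiter-Fluor, 1 h; fluorescence.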
In general terms: Quantitative high-throughput screening tests each substance at several concentrations.

Assay [2] is described as follows: Nuclear factor erythroid 2-related factor 2/antioxidant responsive element (Nrf2/ARE) small molecule agonists: luciferase reporter gene qHTS assay in human keratinocytes (AID 1919969). Note: nearly all actives have a fitted effect of over 35% in size. Background: In a reporter assay the amount or activity of a reporter protein is the signal.
The target in assay [3] is Gonadotropin-releasing hormone receptor (Homo sapiens) (UniProt P30968). The experiment in a line: Human gonadotropin-releasing hormone receptor (GnRHR) small molecule agonists, calcium flux assay in GnRHR-HEK293 cells (AID 1920063). Note: nearly all actives have a fitted effect of over 35% in size. The gist of the method: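 GnRHR-HEK293, 1500 cells/well, 18 h 37 C/5% CO2; Ca dye 1 h 37 C; cpd pinned (DMSO), agonist mode; kinetic FL 480/540, 3 min, 1 s reads; 15 conc, n=3.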
For orientation: Calcium assays in cells follow changes in intracellular calcium, usually with a dye or a luminescent sensor.

Assay [4] in a line: G protein-coupled receptor (GPCR) small molecule agonists, calcium flux assay: HEK293 wild type cell line counter screen (AID 1920065). In a few lines: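 Kinetic fluorescence at Ex/Em 480/540, recorded every second over 3 min, served as the read-out after compound addition. Each compound was tested at 15 concentrations in triplicate on cells pre-loaded with calcium dye for 1 h.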

A short description of assay [5]: p53 small molecule agonists, cell-based qHTS assay with human liver microsomes (AID 1963577).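 Note: p53 response element beta-lactamase reporter cells with liver microsomes plus NADPH.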 In a few lines:
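Reporter activation was measured by LiveBLAzer fluorescence intensity in p53RE-bla cells, which had been exposed to compounds for 16 h at 37 C alongside 0.5 mg/mL human liver microsomes and 0.5 mg/mL NADPH (final concentrations).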

Assay [6] in a line: p53 small molecule agonists, cell-based qHTS assay with rat liver microsomes (AID 1963578). In a few lines:
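Compound in DMSO added to p53RE-bla cells 5 h post-plating; rat microsomes/NADPH 0.5 mg/mL final; 16 h, 37 C; LiveBLAzer 2 h RT.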

The nature of assay [7]: p53 small molecule agonists, cell-based qHTS assay with human liver microsomes: qHTS cell viability counter screen (AID 1963579). Note: nearly all actives have a fitted effect of over 45% in size. In a few lines: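 HLM-supplemented (0.5 mg/mL final) and NADPH-supplemented (0.5 mg/mL final) p53RE-bla cultures, 4,000 cells per well, were dosed with compounds in DMSO for 16 h at 37 C; luminescent ATP detection (CellTiter-Glo, 30 min, room temperature) quantified surviving cells.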

Assay [8] is described as follows: p53 small molecule agonists, cell-based qHTS assay with rat liver microsomes: qHTS cell viability counter screen (AID 1963580). Note: nearly all actives have a fitted effect of over 45% in size. In a few lines:
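Intracellular ATP, by CellTiter-Glo luminescence, defines viability. HCT-116 p53RE-bla cells, 4,000 per well, were compound-treated in the presence of rat liver microsomes and NADPH for 16 h at 37 C.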

A short description of assay [9]: p53 small molecule agonists, cell-based qHTS assay: qHTS cell viability counter screen (AID 1963581). Note: nearly all actives have a fitted effect of over 45% in size. The gist of the method:
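HCT-116 p53RE-bla cells, 4,000/well, plated 5 h before compound pin transfer; 16 h at 37 C; bla substrate 2 h RT; then CellTiter-Glo, 30 min RT, luminescence.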

A short description of assay [10]: p53 small molecule agonists, cell-based qHTS assay (AID 1963582; active = well fitted activation curve with a large enough effect in the signal ratio in the repeat runs, not every such curve was filed as active; the % refers to the signal ratio). In a few lines: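 Reporter line: p53RE-bla. Pre-incubation 5 h, 37 C, 5% CO2; compound (DMSO, pin tool) 16 h, 37 C; B/G FRET substrate 2 h RT; fluorescence intensity read.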
Assay [11] addresses 5-hydroxytryptamine receptor 2A (Homo sapiens) (UniProt P28223). Put plainly: 5-hydroxytryptamine receptor 2A (HTR2A) small molecule agonists, cell-based qHTS assay (AID 1963587). Note: nearly all actives have a fitted effect of over 30% in size. The gist of the method: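 Kinetic calcium-flux fluorescence (2 min, 1 sec intervals) after compound addition in agonist mode. HTR2A-CHO cells were cultured 18 h, then dye-loaded 1 h at 37 C.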
Assay [12] concerns the target Muscarinic acetylcholine receptor M1 (Homo sapiens) (UniProt P11229). Put plainly: Cholinergic receptor muscarinic 1 (CHRM1) small molecule antagonists, cell-based qHTS assay (AID 1963588). Note: nearly all actives have a fitted effect of over 40% in size. Note: potency is the fitted concentration of half-maximal effect. In a few lines: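 CHRM1-CHO calcium-flux assay, antagonist mode. Cells were seeded 18 h, dye-loaded 1 h at 37 C and given compound for 5 min at RT, then acetylcholine was added at 50nM. FDSS fluorescence was read 3 min; 15 concentrations, three runs.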

The target is the same in assay [13]. The experiment in a line: Cholinergic receptor muscarinic 1 (CHRM1) small molecule agonists, cell-based qHTS assay (AID 1963589). Note: nearly all actives have a fitted effect of over 35% in size. In a few lines:
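Human M1 in stable CHO line; 18 h plating, 1 h dye load 37 C; cpd added (agonist mode); Ca2+ fluorescence kinetic read, 1 s intervals; 15 conc, 3 runs.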

The nature of assay [14]: cAMP Responsive Elements (CRE) small molecule agonists, cell-based qHTS assay (AID 1963590). The gist of the method: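 HEK 293T CRE-bla, 2,000 cells/well, 18 h preincubation 37 C/5% CO2; cpds (DMSO) pinned, 3 h; LiveBLAzer B/G FRET substrate, 2 h RT.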
Assay [15] can be described thus: cAMP Responsive Elements (CRE) small molecule antagonists, cell-based qHTS assay (AID 1963591; active = well fitted inhibition curve with a large enough effect in the signal ratio in the repeat runs, not every such curve was filed as active; the % refers to the signal ratio). The gist of the method:
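Beta-lactamase reporter read by FRET substrate (LiveBLAzer B/G) after 2 h at room temperature. CRE-bla HEK293T cells had received compound plus 0.25 uM (final) NKH477 for 3 h at 37 °C.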

The target in assay [16] is Beta-2 adrenergic receptor (Homo sapiens) (UniProt P07550). Put plainly: Adrenergic beta2 receptor (ADRB2) small molecule antagonists, cell-based qHTS assay (AID 1963592). Note: series mostly up to about 92 µM; nearly all actives have a fitted effect of over 50% in size. The gist of the method: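 Cells (CHO, stable ADRB2 overexpression) incubated 18-20hr at 37C; compounds added from DMSO; agonist mix (1nM isoproterenol, 100uM IBMX, 25uM Ro-20-1724) added; 0.5hr RT; d2-cAMP and anti-cAMP-cryptate added; 1hr RT; 665/615 nm read.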

Assay [17] shares this target. The experiment in a line: Adrenergic beta2 receptor (ADRB2) small molecule agonists, cell-based qHTS assay (AID 1963593).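 Note: CHO cells stably overexpressing human ADRB2.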 The gist of the method: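 CHO cells stably over-expressing ADRB2 were plated overnight at 37C, then dosed with compounds plus a stimulation mix containing 100uM IBMX and 25uM Ro-20-1724 for 0.5hr at room temperature. cAMP was measured by HTRF competition, 1hr.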

Assay [18] has as its target D(2) dopamine receptor (Homo sapiens) (UniProt P14416). The experiment in a line: Dopamine D2 receptor (DRD2) small molecule agonists, cell-based qHTS assay (AID 1963594). Note: nearly all actives have a fitted effect of over 35% in size. The gist of the method:
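cAMP accumulation in DRD2-HEK293 cells measured by HTRF after 1 h detection; compounds added 10 min before NKH477 (200nM […]) forskolin-analogue stimulation, 30 min at room temperature, with Ro20-1724 present at 0.1 mM final.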

The target is the same in assay [19]. The experiment in a line: Dopamine D2 receptor (DRD2) small molecule antagonists, cell-based qHTS assay (AID 1963595; active = well fitted inhibition curve with a large enough effect in the signal ratio in the repeat runs, with a control signal flat; the % refers to the signal ratio). In a few lines: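 DRD2-HEK293; 0.1 mM Ro20-1724; cpd 10 min RT; NKH477 200 nM + quinpirole 12 nM, 30 min RT; HTRF cAMP (cAMP-d2/anti-cAMP cryptate), 665/620 nm ratio after 1 h.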
Assay [20] deals with 5-hydroxytryptamine receptor 2A (Homo sapiens) (UniProt P28223). The experiment in a line: 5-hydroxytryptamine receptor 2A (HTR2A) small molecule antagonists, cell-based qHTS assay (AID 1963586). Note: nearly all actives have a fitted effect of over 45% in size. In a few lines:
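Antagonist-mode intracellular calcium assay: DOI (4 nM) added after 5 min compound pre-incubation at room temperature to dye-loaded HTR2A-CHO cells. Fluorescence followed for 3 min, sampled every second.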

Results filed as inconclusive are left out. Activity calls are given as the source filed them. Unless noted, calls come from the whole dose curve.

Beta-2 adrenergic receptor (Homo sapiens), sequence (P07550 whole entry, looked up): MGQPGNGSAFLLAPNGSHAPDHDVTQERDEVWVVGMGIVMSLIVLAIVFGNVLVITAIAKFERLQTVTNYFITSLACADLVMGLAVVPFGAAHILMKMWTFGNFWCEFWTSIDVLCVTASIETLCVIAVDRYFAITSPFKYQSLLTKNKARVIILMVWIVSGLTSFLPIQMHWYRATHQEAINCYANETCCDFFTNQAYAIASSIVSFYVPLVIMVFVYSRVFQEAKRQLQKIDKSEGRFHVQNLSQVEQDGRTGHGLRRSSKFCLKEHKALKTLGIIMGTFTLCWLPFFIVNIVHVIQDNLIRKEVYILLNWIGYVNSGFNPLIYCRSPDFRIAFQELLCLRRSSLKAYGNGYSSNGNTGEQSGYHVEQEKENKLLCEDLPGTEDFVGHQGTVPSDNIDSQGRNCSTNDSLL
Muscarinic acetylcholine receptor M1 (Homo sapiens), sequence (P11229 whole entry, looked up): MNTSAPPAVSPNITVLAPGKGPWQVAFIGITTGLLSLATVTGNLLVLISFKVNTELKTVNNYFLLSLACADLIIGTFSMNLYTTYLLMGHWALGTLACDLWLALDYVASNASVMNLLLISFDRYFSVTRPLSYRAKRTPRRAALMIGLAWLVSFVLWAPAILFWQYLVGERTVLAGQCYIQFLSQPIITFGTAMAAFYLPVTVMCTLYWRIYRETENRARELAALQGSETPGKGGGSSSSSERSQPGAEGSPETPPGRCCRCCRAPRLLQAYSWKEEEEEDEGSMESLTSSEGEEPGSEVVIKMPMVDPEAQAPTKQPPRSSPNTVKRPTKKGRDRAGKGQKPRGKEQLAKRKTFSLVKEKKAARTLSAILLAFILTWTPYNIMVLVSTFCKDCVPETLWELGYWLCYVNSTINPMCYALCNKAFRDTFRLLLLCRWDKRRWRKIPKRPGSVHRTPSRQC
D(2) dopamine receptor (Homo sapiens), sequence (P14416 whole entry, looked up): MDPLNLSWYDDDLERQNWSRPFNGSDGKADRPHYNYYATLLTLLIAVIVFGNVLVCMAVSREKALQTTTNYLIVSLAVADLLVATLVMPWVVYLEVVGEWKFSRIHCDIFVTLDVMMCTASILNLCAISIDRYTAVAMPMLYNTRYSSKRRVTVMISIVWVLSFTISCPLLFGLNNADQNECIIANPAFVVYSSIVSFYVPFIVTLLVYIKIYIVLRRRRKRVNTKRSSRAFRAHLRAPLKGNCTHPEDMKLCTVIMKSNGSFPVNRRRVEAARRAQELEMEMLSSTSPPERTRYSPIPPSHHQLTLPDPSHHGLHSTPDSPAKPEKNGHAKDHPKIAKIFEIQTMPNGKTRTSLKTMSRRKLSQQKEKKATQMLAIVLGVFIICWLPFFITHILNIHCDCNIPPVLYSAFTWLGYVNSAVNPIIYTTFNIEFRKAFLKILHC
5-hydroxytryptamine receptor 2A (Homo sapiens), sequence (P28223 whole entry, looked up): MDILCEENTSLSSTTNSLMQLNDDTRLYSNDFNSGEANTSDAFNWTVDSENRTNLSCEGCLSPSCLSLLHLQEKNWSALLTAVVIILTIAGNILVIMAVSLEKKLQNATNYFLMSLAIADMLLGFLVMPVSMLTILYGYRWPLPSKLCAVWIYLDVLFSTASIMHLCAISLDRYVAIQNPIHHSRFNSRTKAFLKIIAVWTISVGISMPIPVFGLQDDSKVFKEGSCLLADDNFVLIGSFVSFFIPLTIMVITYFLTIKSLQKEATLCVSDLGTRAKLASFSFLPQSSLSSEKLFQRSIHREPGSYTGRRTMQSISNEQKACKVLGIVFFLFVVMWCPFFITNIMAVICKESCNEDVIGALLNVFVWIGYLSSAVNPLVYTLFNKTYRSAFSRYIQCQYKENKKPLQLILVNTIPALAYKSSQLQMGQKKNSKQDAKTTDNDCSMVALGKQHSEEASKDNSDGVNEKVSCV
Gonadotropin-releasing hormone receptor (Homo sapiens), sequence (P30968 whole entry, looked up): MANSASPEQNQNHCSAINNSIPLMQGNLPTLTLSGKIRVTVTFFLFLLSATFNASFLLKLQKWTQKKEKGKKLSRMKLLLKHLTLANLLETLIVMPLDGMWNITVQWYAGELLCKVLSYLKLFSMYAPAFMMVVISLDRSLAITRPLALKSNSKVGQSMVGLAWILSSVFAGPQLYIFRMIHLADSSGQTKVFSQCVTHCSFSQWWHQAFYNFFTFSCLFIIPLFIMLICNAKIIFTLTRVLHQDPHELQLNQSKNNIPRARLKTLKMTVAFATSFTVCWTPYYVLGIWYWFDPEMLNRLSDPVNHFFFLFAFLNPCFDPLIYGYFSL

In the case of `O=C(c1ccco1)N1CCNCC1`, the Potency entry in [1], in assay [2], in assay [3], in [5], in assay [6] and in [7] was “inactive” each time. In addition, the Potency result in [8], in [9], in assay [10], in [11], in assay [12] and in assay [13] was “inactive” throughout. For the same molecule, the Potency entry in [14], in assay [15], in assay [16], in assay [17], in assay [18] and in assay [19] was “inactive” each time. The outcome in assay [4] was inactive.
As to `O=S(=O)(c1ccccc1)c1ccc(Cl)cc1`, the Potency result in assay [1], in assay [2], in [3], in assay [5], in assay [6] and in assay [7] was “inactive” in each case. In addition, the Potency result in assay [8], in [9], in assay [10], in assay [20], in assay [12] and in assay [13] was “inactive” throughout. Besides, the Potency result in assay [14], in [15], in assay [16], in [18] and in assay [19] was “inactive” in each case. In addition, the outcome in assay [4] was inactive.
As for `Oc1cccc(O)c1O`, the Potency result in assay [1], in [2], in [3], in [5], in [6] and in assay [7] was “inactive” in each case. Further, the Potency result in assay [8], in assay [9], in assay [10], in assay [14], in assay [15] and in assay [16] was “inactive” each time. Further, the Potency result in assay [18] and in assay [19] was “inactive” each time. Further, in assay [4], the outcome was inactive.
Take `COc1cc(C(=O)NC2CCCNC2)cc(OC)c1OC` (configuration not stated): the Potency entry in assay [1], in assay [2], in assay [3], in assay [5], in assay [6] and in assay [7] was “inactive” in each case. Besides, the Potency entry in assay [8], in [9], in [10], in [14], in assay [15] and in assay [16] was “inactive” each time. In addition, the Potency result in assay [18] and in assay [19] was “inactive” throughout. In addition, in assay [4], the result was inactive.
In the case of `Cc1ccsc1/C=C/C1=NCCCN1C`, the Potency result in assay [1], in assay [2], in [3], in assay [5], in assay [6] and in assay [7] was “inactive” in each case. Also, the Potency result in assay [8], in [9], in assay [10], in assay [20], in assay [11] and in assay [13] was “inactive” throughout. In addition, the Potency result in [15], in [16], in assay [17], in assay [18] and in assay [19] was “inactive” each time. In [4], the result was inactive. Besides, the Potency in assay [12] was 3.3 nM (active).
For the molecule `NC(=O)C1(N2CCCCC2)CCN(CCCC(=O)c2ccc(F)cc2)CC1`, the Potency result in assay [1], in [2], in assay [3], in assay [5], in assay [6] and in assay [7] was “inactive” each time. The Potency result in [8], in [9], in [10], in assay [11], in assay [12] and in assay [13] was “inactive” in each case. The Potency result in [14], in assay [15], in assay [16], in [17] and in assay [18] was “inactive” in each case. In [4], the result was inactive.
Regarding `CCC(=O)Oc1ccc2c(c1)CC[C@@H]1[C@@H]2CC[C@@]2(C)[C@H]1C[C@@H](OC(=O)CC)[C@@H]2OC(=O)CC`, the Potency result in assay [1], in assay [2], in [3], in assay [6], in [8] and in assay [9] was “inactive” in each case. Moreover, the Potency entry in [10], in assay [20], in [11], in assay [12], in assay [13] and in assay [16] was “inactive” in each case. Besides, the Potency entry in assay [18] and in [19] was “inactive” each time.
As for `Nc1ccc(C(=O)O)c(O)c1`, the Potency result in [1], in [2], in assay [3], in assay [5], in assay [6] and in assay [7] was “inactive” throughout. In addition, the Potency result in assay [8], in assay [9], in assay [10], in assay [14], in [15] and in assay [16] was “inactive” throughout. In addition, in assay [19], the Potency entry is “inactive”. For the same molecule, the outcome in assay [4] was inactive.
